From PubChem BioAssay (NCI)
This is part of a sample that, as a whole, favours compounds with a hit. Of some 83,000 tested, about 20% had one in any assay.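 Results are percent growth after 48 hours of single-concentration exposure. 100 means growth as in untreated cells, lower positive values show inhibition; negative values down to -100 show cell death.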 Calls of active or inactive are those of the source. The calls were made as follows: active = growth percent below 10; inactive = the rest.

Legend:
Experiment in all cases: NCI-60 one-dose screen, 48 h (100 = growth as untreated, 0 = no growth, -100 = all killed)
Conditions in all cases: 10 µM
[1] = tested on: NCI-H23 lung
[2] = tested on: NCI-H226 lung
[3] = tested on: NCI-H322M lung
[4] = tested on: NCI-H460 lung
[5] = tested on: NCI-H522 lung
[6] = tested on: A549/ATCC NSCLC
[7] = tested on: 786-0 renal
[8] = tested on: COLO 205 colon
[9] = tested on: DU-145 prostate
[10] = tested on: K-562 leukemia
[11] = tested on: MALME-3M melanoma
[12] = tested on: MDA-MB-231 breast
[13] = tested on: RXF 393 renal
[14] = tested on: SF-268 CNS
[15] = tested on: SF-295 CNS
[16] = tested on: SF-539 CNS
[17] = tested on: UACC-257 melanoma
[18] = tested on: M14 melanoma
[19] = tested on: HOP-92 NSCLC
[20] = tested on: HOP-62 NSCLC

Measured: growth

O=C(N/N=C/c1cc([N+](=O)[O-])ccc1O)c1cccc2ccccc12
inactive: [1] 45.3% | [2] 42.6% | [3] 45.4% | [4] 20.7% | [5] 21.9% | [6] 54.8% | [7] 36.5% | [8] 48.9% | [9] 45.2% | [10] 30.3% | [11] 53.7% | [12] 40.9% | [13] 46.5% | [14] 39.8% | [15] 26.4% | [16] 22.9% | [17] 23.5% | [18] 34.5%

IC(I)I
inactive: [1] 102% | [2] 100% | [3] 102% | [4] 109% | [5] 119% | [6] 102% | [7] 101% | [9] 107% | [10] 120% | [12] 88.6% | [13] 125% | [14] 96.4% | [15] 114% | [16] 118% | [17] 109% | [18] 99%

Cc1ccc(-n2nnnc2N)c(C)c1
inactive: [1] 98.1% | [2] 115% | [3] 121% | [4] 103% | [5] 112% | [6] 104% | [7] 105% | [8] 117% | [9] 122% | [10] 115% | [11] 119% | [12] 110% | [13] 143% | [14] 114% | [15] 96.7% | [16] 123% | [17] 108% | [18] 104%

OC(CNc1ccnc2cc(Cl)ccc12)CNC1CCCCC1 (centres undefined)
inactive: [1] 86.7% | [2] 105% | [3] 74.7% | [4] 109% | [5] 49.6% | [6] 88.4% | [7] 87.9% | [9] 91.6% | [11] 101% | [12] 54.4% | [13] 33.5% | [14] 89.8% | [15] 83.5% | [16] 63.1%
active: [8] -25.4% | [17] -37.5% | [18] -15.6%

Cc1cc(C)nc(NS(=O)(=O)c2ccc(Nc3nc4nc(NCc5ccccc5)nc(-c5ccc(O)cc5)c4c(=O)[nH]3)cc2)n1
active: [19] -11.1% | [11] -12.6% | [13] -1.77%
inactive: [1] 31.6% | [2] 31.9% | [3] 10.2% | [4] 16.4% | [6] 43.9% | [8] 35.3% | [9] 33% | [10] 37.8% | [12] 29.2% | [14] 27.8% | [15] 27.3% | [16] 39.9% | [17] 66.1%

COc1cc(-c2ccc[nH]2)[nH]c1/C=C1\N=C(C)C(C(=O)NC(C)C)=C1C
inactive: [1] 40.5% | [2] 42.7% | [3] 39.2% | [5] 13.4% | [6] 14.7% | [8] 26.9% | [9] 21.2% | [13] 47.6% | [14] 44.4% | [15] 40.2% | [16] 18.9% | [17] 23.3%
active: [4] 9.93% | [7] 8.09% | [10] 1.73% | [12] -9.67% | [18] -1.65%

C[C@]12CC[C@@H]3c4ccc(O)cc4CC[C@H]3[C@@H]1CC[C@@H]2NS(=O)(=O)c1ccc(C(F)(F)F)cc1
inactive: [1] 56.4% | [2] 51.6% | [3] 63.8% | [6] 23.5% | [7] 57.4% | [9] 69.8% | [10] 22.5% | [12] 67.2% | [13] 22.9% | [14] 57% | [15] 30.9% | [16] 78.1% | [17] 73.6% | [18] 36.6%
active: [4] 3.9% | [8] 9.34% | [11] 9.1%

NC(N)=N/N=C(\N=Nc1ccccc1)c1ccc(Cl)cc1
active: [10] 1.17% | [12] -12.5% | [15] -5.99%
inactive: [1] 78.9% | [2] 82.3% | [3] 64.8% | [4] 40% | [5] 29.9% | [6] 52.7% | [7] 46.7% | [8] 48.1% | [9] 47.3% | [11] 85.6% | [13] 41.5% | [14] 34.2% | [16] 19.7% | [17] 70.9% | [18] 10.2%

N=C1S/C(=C/c2ccc(-c3ccc4c(c3)C(=O)NC4=O)o2)C(=O)N1c1ccc(Br)cc1
active: [13] -28.5%
inactive: [1] 55.8% | [2] 66.5% | [3] 43% | [4] 34.6% | [5] 35.5% | [6] 34.5% | [7] 45.9% | [8] 55.1% | [9] 27.8% | [10] 21.5% | [11] 18.3% | [12] 46.5% | [14] 39.3% | [15] 22.1% | [16] 87.8% | [17] 47.7% | [18] 36.7%

COc1ccc2nc3cc(Cl)ccc3c(NCCCNCCO)c2c1
inactive: [11] 17.8%
active: [1] -21.7% | [2] -9.48% | [3] -22.6% | [4] -8.13% | [5] -86.5% | [6] -26.2% | [7] 6.46% | [9] 5.64% | [10] -4.13% | [12] -53.8% | [14] -13.2% | [15] 3.49% | [16] -10.2% | [17] -75.4% | [18] -62.8%

CN(C)c1ccc(/C=N/NC(=O)c2cccc3ccccc23)c(Cl)c1
active: [1] 1.31% | [13] 7.47%
inactive: [2] 61.2% | [3] 57.6% | [4] 19.2% | [5] 22.6% | [6] 26.8% | [7] 56.1% | [8] 19.7% | [9] 17.1% | [10] 11.6% | [11] 53.4% | [12] 67.7% | [14] 59% | [15] 19.1% | [16] 19.9% | [17] 35.8% | [18] 27.6%

CCN(CC)CCCC(Nc1c2ccc(Cl)cc2nc2ccc(OC)cc12)c1ccc(F)cc1 (centres undefined)
active: [4] -17.8% | [5] -24.3% | [7] -70.8% | [10] -42.8% | [11] -75.4% | [12] -15.2% | [13] -71.1% | [16] -82.3% | [17] -55.3% | [18] -79.2%
inactive: [1] 86.9% | [2] 94.1% | [3] 14.7% | [6] 18.4% | [9] 32.6% | [14] 67.8% | [15] 91.5%

CCOC(=O)c1cocc1C(=O)O
inactive: [1] 109% | [2] 102% | [3] 110% | [4] 104% | [5] 106% | [6] 101% | [7] 103% | [8] 108% | [9] 113% | [10] 92.6% | [11] 106% | [12] 118% | [13] 114% | [14] 108% | [15] 101% | [16] 107% | [17] 103% | [18] 103%

O=C1/C(=C/c2cccc(F)c2)Cc2ccccc21
inactive: [1] 101% | [2] 105% | [3] 94.4% | [4] 107% | [19] 73.5% | [6] 87.7% | [7] 98.1% | [8] 124% | [9] 113% | [10] 106% | [11] 106% | [12] 112% | [13] 99.4% | [14] 112% | [15] 77.9% | [16] 110% | [18] 98.8%

CC(C)(C)c1ccc(S(=O)(=O)N[C@H]2CC[C@H]3[C@@H]4CCc5cc(O)c([N+](=O)[O-])cc5[C@H]4CC[C@]23C)cc1
inactive: [1] 83.5% | [2] 80% | [3] 77.1% | [4] 45.6% | [5] 65.1% | [6] 48.3% | [7] 62.1% | [8] 96.4% | [9] 67.4% | [10] 70.1% | [11] 67.1% | [12] 35.7% | [13] 42.5% | [14] 72.6% | [16] 81.5% | [17] 77.7% | [18] 78.5%

CC(C)(C)c1ccc(S(=O)(=O)Oc2ccc(NC(=O)C3CCCCC3)cc2)cc1
inactive: [1] 23% | [2] 45.4% | [20] 88.7% | [4] 44.2% | [19] 39.6% | [5] 25.4% | [6] 41.5% | [7] 55.4% | [8] 32.4% | [9] 59.2% | [10] 27% | [11] 78.9% | [12] 72% | [13] 65.1% | [14] 70.6% | [15] 22.8% | [16] 73.2%

C[C@]12CC[C@@H]3c4ccc(OS(=O)(=O)O)cc4CC[C@H]3[C@@H]1CC[C@@H]2NS(=O)(=O)c1ccc(-c2ccccc2)cc1
inactive: [1] 61.5% | [2] 68.4% | [3] 86.9% | [4] 43.3% | [5] 44.4% | [6] 36.3% | [7] 69.6% | [8] 47.4% | [9] 75.3% | [10] 26.8% | [11] 60.8% | [12] 84.3% | [13] 53.1% | [14] 69.8% | [16] 90.1% | [17] 77.2% | [18] 62.8%

CCC(c1ccc(OC)cc1)C(CC)c1ccc(O)c(CN2CCN(C)CC2)c1 (centres undefined)
inactive: [1] 57.8% | [2] 88.9% | [3] 76.1% | [4] 51.8% | [5] 61.9% | [7] 57.6% | [9] 92.4% | [12] 56.3% | [13] 39.3% | [14] 80.6% | [15] 28.9% | [16] 67.4%
active: [8] -83.5% | [10] 9.45% | [11] 6.2% | [17] -5.73% | [18] -19.5%
